Screening results as filed in PubChem.
FMDV inh: foot and mouth disease virus antiviral activity | FMDV antiviral cell-based qHTS | Potency, µM (highest dose often 57.9 µM), inactives show at the highest dose activity change, negative = inhibition, hits mostly inhibitors | 410,000 compounds, 1.2% hits | AID 1159524; calls by dose curve; tested in HEK293T cells; also: read-out not given here; potency is read from the fitted curve at half-maximal effect; nearly all actives have a fitted effect of over 45% in size
TbPYK inhibitor: inhibitors of Trypanosoma brucei pyruvate kinase. Potency, µM (highest dose often 76.8 µM), for the others: at the highest dose activity, negative = inhibition, usual class: inhibitors. TbPYK enzyme, Kinase-Glo Plus ATP luminescence, 45 min. 410,000 compounds, 0.12% hits. Q57TT1; also: potency is read from the fitted curve at half-maximal effect; nearly all actives have a fitted effect of over 50% in size
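Assay buffer: 50 mM TEA pH 7.2, 100 mM KCl, 10 mM MgCl2, 0.05% BSA, 0.01% Tween-20. Pyruvate kinase from T. brucei plus substrate met compound, then ADP (130 uM final). Luminescence was read post 45 min RT.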
Giardia FBPA inh: inhibitors of Giardia lamblia fructose-1,6-bisphosphate aldolase; A8B2U2; purified Giardia FBPA; Potency, µM (highest dose often 59.6 µM), inactives show top-dose activity, negative = inhibition, actives largely listed as inhibitors; 290,000 compounds, 0.71% hits; AID 2451; also: potency is read from the fitted curve at half-maximal effect; nearly all actives have a fitted effect of over 55% in size
Target sequence (A8B2U2 whole entry, looked up): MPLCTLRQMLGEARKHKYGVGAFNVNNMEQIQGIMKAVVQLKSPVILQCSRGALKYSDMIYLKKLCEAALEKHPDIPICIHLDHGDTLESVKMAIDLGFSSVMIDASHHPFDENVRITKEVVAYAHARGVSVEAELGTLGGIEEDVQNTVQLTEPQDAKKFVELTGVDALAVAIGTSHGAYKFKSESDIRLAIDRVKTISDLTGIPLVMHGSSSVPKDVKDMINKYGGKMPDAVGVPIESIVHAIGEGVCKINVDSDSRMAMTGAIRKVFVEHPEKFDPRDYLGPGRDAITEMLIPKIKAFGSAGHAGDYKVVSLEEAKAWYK
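40 nM FBPA preincubated 10 min at RT with compound (up to 57.5 uM final), then substrate plus GAPDH/TPI/NAD/arsenate coupling and diaphorase/resazurin added. Fluorescence read after 20 min at RT, 525/598 nm.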
RE007 growth inh: less growth of the S. pombe RE007 Vpr strain. S. pombe RE007 Vpr strain, BacTiter-Glo ATP luminescence, 24 h. Potency, µM (titrated, usually from 92.2 µM), inactives show at the top dose activity change, negative = less growth, actives largely listed as inhibitors. 360,000 compounds, 0.21% hits. AID 651644; active = well fitted falling curve with a large enough effect; inconclusive = small, poorly fitted or top-dose-only effect; inactive = no such curve, though single readings can be large or run the other way; also: potency is read from the fitted curve at half-maximal effect; nearly all actives have a fitted effect of over 50% in size
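Fission yeast strain RE007, carrying one chromosomally integrated HIV-1 vpr copy, was seeded at OD 0.01 in PMG+AL medium with 23 nL pinned compound. After 24 h at 30 °C and 99% humidity, viability was read by BacTiter-Glo luminescence.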
Sm TGR inh: blocks Schistosoma mansoni thioredoxin glutathione reductase | Q962Y6 | purified TGR, DTNB reduction, TNB absorbance 405 nm | Potency, µM (top dose mostly 114 µM), for the others: at the top dose activity change, negative = inhibition, actives largely listed as inhibitors | 360,000 compounds, 3% hits; also: potency is read from the fitted curve at half-maximal effect; nearly all actives have a fitted effect of over 60% in size
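First, TGR (20 nM dispensed) and NADPH were mixed with compound. Second, a 15 min room-temperature incubation followed. Third, further NADPH and then DTNB were added to start the reaction. Finally, TNB absorbance was monitored kinetically.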
HCMV antiviral: blocks human cytomegalovirus replication. HFF cells, HCMV-luciferase reporter, 72 h; hits give low values. activity change, negative = inhibition, % at 57.5 µM. 410,000 compounds, 4.5% hits; in the data active = activity change below about -60%; inconclusive = no clear call, values can overlap the other calls; inactive = above about -39%
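Compounds were evaluated in HFFs infected with an HCMV luciferase reporter virus (MOI 1 PFU/cell). Luciferase in lysates collected 72 h post infection served as the replication measure.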
Starred values were filed as active, the others as inactive; ? = inconclusive; · = no result given; [ ] = remark or other dose. The list is not random: actives were taken first. Their share in the collection is about 7.7%. Unless noted, calls follow the shape of the dose curve; as a rule, active = well fitted curve in the direction sought with a large enough effect; inconclusive = small, poorly fitted or top-dose-only effect, or another doubt; inactive = no such curve, though single readings can be large; an effect the other way counts as inactive or inconclusive. % is scaled to controls: 0 for no effect and ±100 for the full control effect.

SMILES | FMDV inh | TbPYK inhibitor | Giardia FBPA inh | RE007 growth inh | Sm TGR inh | HCMV antiviral
CC(=O)NC(c1ccc(Cl)cc1Cl)c1ccc2cccnc2c1O (stereo unspecified) | 0.0% | -13.9% | ? | -12.2% | -17.5% | -98.4*
CC(=O)n1c2ccccc2c2ccccc21 | 1.0% | 4.4% | -2.6% | -3.7% | 9.5% | 9.6
Cc1c(C(=N)C(C#N)C#N)c(=N)oc2c1ccc1ccccc12 | -4.1% | 5.9% | -11.3% | · | -23.8% | -74.8*
CCSc1nnc(NC(=O)C(C)(C(F)(F)F)C(F)(F)F)s1 | -20.8% | 0.4% | -3.8% | 7.5% | -19.8% | -65.9*
Cc1[nH]c2ccccc2c1C(=O)CSc1nc2ccccc2c(=O)n1CCCN1CCOCC1 | ? | -0.1% | 5.8% | 8.5% | -4.0% | -73.9*
COc1ccc(S(=O)(=O)NCC2CCCN(Cc3ccc(C)o3)C2)cc1 (stereo unspecified) | 4.1% | 0.1% | 2.7% | 2.3% | 35.5µM* | -17.3
O=C(NC1CCN(Cc2ccc(Cl)cc2Cl)CC1)c1ccccc1 | ? | 0.0% | 0.3% | -6.1% | 6.4% | -80.8*
CCOCCCNC(=O)CN1C(=O)CCn2nc(-c3cccn3C)cc21 | 0.6% | -0.1% | · | · | 0.9% | 8.3
Cc1ccc(C(C)C)cc1NC(=O)Nc1ccc([N+](=O)[O-])cc1 | ? | 1.1% | -9.1% | · | 9.5% | -102.1*
Cc1ccc(NC(=O)Cn2c(=O)n(CCCCC(=O)NCc3ccccc3Cl)c(=O)c3ccccc32)cc1 | -22.6% | -0.6% | · | · | 7.9% | -0.2
COc1ccc(-c2nc3scc(CCNS(=O)(=O)c4c(C)cc(C)cc4C)n3n2)cc1OC | 22.6% | -2.1% | · | · | 3.8% | 39.0
Cn1c(-c2ccncc2)nc2cc(C(=O)N3CCCC3c3nccs3)cc(NC(=O)C3CCC3)c21 (stereo unspecified) | -5.2% | · | · | · | · | ·
c1cncc(C2Nc3cccc4cccc(c34)N2)c1 | 19.6% | 0.2% | ? | -10.4% | 8.91µM* | 6.8
O=C(N/C(=C/c1ccc(Br)cc1)C(=O)N1CCOCC1)c1cccs1 | 21.5% | 0.6% | 1.5% | -18.6% | 20.2% | -62.2*
Cc1ccc2c(c1)C(O)(C1C(=O)N(C)c3ccccc31)C(=O)N2Cc1ccccc1 (stereo unspecified) | · | · | · | · | · | -17.2
CC(=NNC(=S)N1CC2CCC(CC2)C1)c1ccccn1 | -3.7% | -26.8% | · | -9.4% | · | -99.6*
CC(=O)C1=C(O)C(=O)N(c2ccc(F)cc2)C1c1ccc(C)cc1 (stereo unspecified) | 5.9% | 1.3% | -14.6% | 4.9% | -16.9% | -68.8*
CC(C)c1nn2c(=O)cc(COC(=O)c3cccc(NC(=O)c4cccs4)c3)nc2s1 | 3.6% | 0.2% | · | · | 1.6% | -36.7
CCn1nc(C)c(CNC(=O)c2ccc(OC3CCN(Cc4ccccn4)CC3)cc2)c1C | ? | 2.8% | · | 2.1% | 0.0% | -91.0*
COc1ccc(C(=O)N2CCC(c3noc4ccccc34)CC2)cc1OC | · | · | · | · | · | -64.9*
O=C1C=C(NCc2ccccc2)CCC1 | -19.3% | 8.5% | 3.0% | -5.5% | -3.2% | -13.2
CC(NC(=O)c1ccc(Cl)cc1Cl)C(c1ccccc1)N1CCOCC1 (stereo unspecified) | 14.4% | 1.0% | 0.0% | 6.8% | 17.9% | -66.1*
COC(=O)CCCn1c(-c2ccc(C)cc2)c(C)n2c3c(=O)n(C)c(=O)n(C)c3nc12 | ? | 4.8% | · | · | 7.1% | -13.6
CCCCNc1nc(C)nc2c1nc(-c1ccccc1)n2CCN1CCCC1 | · | · | 3.1% | · | · | ·
CCc1ccc(-n2c(SCc3ccccc3C)nc3[nH]ncc3c2=O)cc1 | -22.1% | -6.1% | · | · | 5.1% | ?
Cc1ccc(CN2C(=O)CCC2(C)c2nnnn2-c2ccc3c(c2)OCCO3)cc1 (stereo unspecified) | -8.6% | 2.9% | · | 3.8% | · | 10.0
CCOC(=O)/C(=N/Nc1ccccc1)N1CCCc2ccccc21 | ? | -4.5% | -27.1% | -8.7% | 7.3% | -63.1*
